# Measurements published in PubChem BioAssay.
# Activity calls are given as the source filed them.
# Experiments:
# [1] = optical density shifts of acrAB sulA E. coli – strain DRC41, OD650, 48 h, E. coli filamentation inducer project, primary screen (AID 1152); conditions: higher = more signal, called active from +8 up or from −8 down;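 also: E. coli MC1000 strain DRC41 lacking acrAB efflux pump and sulA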
# [2] = probe aLefty1 binding on compound microarray – biochemical, small-molecule microarray, 635/667 nm fluorescence, primary screen (AID 1153); conditions: higher = more signal;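 also: score merges spot fluorescence with signal-to-noise ratio from the scanned slide images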
# [3] = plasmodial surface anion channel blockers, osmotic lysis – cell-based, P. falciparum Indochina, OD700, 1 h, primary screen (AID 1154); conditions: P. falciparum Indochina infected RBC osmotic lysis, higher = more signal, called active from +8 up or from −8 down
# [4] = plasmodial surface anion channel blockers, osmotic lysis – cell-based, P. falciparum Indochina, OD700, 2 h, primary screen (AID 1155);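 also: lysis reports solute entry through the parasite surface anion channel PSAC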; conditions: P. falciparum Indochina infected erythrocytes, higher = more signal, called active from +8 up or from −8 down
# [5] = changes in parasitized red cell lysis, either direction – P. falciparum Indochina, OD700, 3 h, PSAC antagonist project, primary screen (AID 1156); conditions: P. falciparum-infected erythrocytes, osmotic lysis, higher = more signal, called active from +8 up or from −8 down
# [6] = plasmodial surface anion channel blockers, osmotic lysis – cell-based, P. falciparum Indochina, OD700, 18 h, primary screen (AID 1157); conditions: P. falciparum Indochina infected erythrocytes, osmotic lysis OD700, 18 h; higher = more signal, called active from +8 up or from −8 down
# [7] = S6 kinase pathway phospho-S6 level changes – cell-based, A549, cytoblot, luminescence, serum-stimulated, primary screen (AID 1158); conditions: 5 h, higher = more signal;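 also: serum-stimulated A549 lung adenocarcinoma cells; signal is phosphorylated S6 detected by cytoblot immunostaining with HRP secondary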
# [8] = target: NADPH oxidase 2 (Homo sapiens) (UniProt P04839); experiment: compounds shifting NOX2 Amplex Red fluorescence – cell-based, HEK293-NOX2, PMA-stimulated, NOX inhibitor project, primary screen (AID 1159); conditions: 45 min, higher = more signal, called active from +8 up or from −8 down; also: test concentration not given here
# [9] = target: NADPH oxidase 4 (Homo sapiens) (UniProt Q9NPH5); experiment: compounds shifting NOX4 Amplex Red fluorescence – cell-based, HEK293-NOX4, tetracycline-induced, NOX inhibitor project, primary screen (AID 1160); conditions: HEK293-NOX4, Amplex Red H2O2 fluorescence, 45 min; higher = more signal, called active from +8 up or from −8 down
# [10] = target: NADPH oxidase 5 (Homo sapiens) (UniProt Q96PH1); experiment: compounds shifting NOX5 Amplex Red fluorescence – cell-based, HEK293-NOX5, NOX inhibitor project, primary screen (AID 1161); conditions: HEK293-NOX5, ionomycin, 45 min, higher = more signal
# [11] = compound effects on lung adenocarcinoma cell viability – A549, calcein-AM fluorescence, 48 h, basal, profiling panel (AID 1162); conditions: higher = more signal; also: test concentration not given here
# [12] = compound effects on differentiated 3T3-L1 adipocyte viability – cell-based, 3T3-L1 adipocytes, calcein-AM fluorescence, 48 h, basal, profiling panel (AID 1163); conditions: 3T3-L1 adipocytes viability, higher = more signal; also: test concentration not given here
# [13] = compound effects on hepatocellular carcinoma cell viability – HepG2, calcein-AM fluorescence, 48 h, basal, profiling panel (AID 1164); conditions: higher = more signal; also: test concentration not given here
# [14] = compound effects on multiple myeloma cell viability – MM1S, calcein-AM fluorescence, 48 h, basal, profiling panel (AID 1165); conditions: higher = more signal; also: test concentration not given here
# [15] = calcein-AM signal in unstimulated myeloma cells – cell-based, calcein-AM fluorescence, 48 h, PK04 Diversity Set, profiling panel (AID 1166); conditions: RPMI8226 myeloma viability, higher = more signal;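 also: cells grown under basal conditions without added stimulus; test concentration not given here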
# [16] = JC-1 mitochondrial signal, unstimulated HepG2 cells – cell-based, JC-1 fluorescence, 24 h, 100 nL compound, profiling panel (AID 1167); conditions: HepG2 mitochondrial potential, higher = more signal; also: test concentration not given here
# [17] = JC-1 mitochondrial signal, unstimulated adipocytes – cell-based, JC-1 fluorescence, 3T3-L1 adipocytes, 24 h, 100 nL compound, profiling panel (AID 1168); conditions: JC-1 mitochondrial fluorescence, higher = more signal, called active from +8 up or from −8 down; also: test concentration not given here
# [18] = JC-1 mitochondrial signal, unstimulated myeloma cells – cell-based, JC-1 fluorescence, RPMI8226, 24 h, 100 nL compound, profiling panel (AID 1169); conditions: JC-1 mitochondrial potential fluorescence, higher = more signal; also: test concentration not given here
# [19] = JC-1 mitochondrial signal, unstimulated MM1S myeloma – cell-based, JC-1 fluorescence, 24 h, 100 nL compound, profiling panel (AID 1170); conditions: MM1S mitochondrial potential, higher = more signal; also: test concentration not given here
# [20] = resazurin metabolic signal in A549 cells – cell-based, resazurin fluorescence, 24 h, PK04 Diversity Set, profiling panel (AID 1171); conditions: A549 viability, higher = more signal, called active from +8 up or from −8 down; also: test concentration not given here
# NADPH oxidase 4 (Homo sapiens), sequence (Q9NPH5 whole entry, looked up): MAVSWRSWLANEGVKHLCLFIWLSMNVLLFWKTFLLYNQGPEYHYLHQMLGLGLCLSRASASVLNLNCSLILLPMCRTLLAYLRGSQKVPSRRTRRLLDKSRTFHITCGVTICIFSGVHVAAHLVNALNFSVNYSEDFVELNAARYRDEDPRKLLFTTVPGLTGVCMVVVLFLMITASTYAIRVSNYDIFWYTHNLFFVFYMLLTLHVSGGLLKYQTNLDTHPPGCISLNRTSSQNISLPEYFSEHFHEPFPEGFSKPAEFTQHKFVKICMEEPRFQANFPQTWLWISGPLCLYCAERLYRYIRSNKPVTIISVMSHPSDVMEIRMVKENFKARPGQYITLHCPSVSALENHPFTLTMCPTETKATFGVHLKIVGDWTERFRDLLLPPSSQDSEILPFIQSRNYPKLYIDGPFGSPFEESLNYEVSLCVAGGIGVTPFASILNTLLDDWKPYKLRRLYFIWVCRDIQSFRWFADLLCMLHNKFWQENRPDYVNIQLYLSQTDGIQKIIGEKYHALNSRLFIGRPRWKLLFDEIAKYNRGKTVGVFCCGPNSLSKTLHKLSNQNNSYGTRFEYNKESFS
# NADPH oxidase 2 (Homo sapiens), sequence (P04839 whole entry, looked up): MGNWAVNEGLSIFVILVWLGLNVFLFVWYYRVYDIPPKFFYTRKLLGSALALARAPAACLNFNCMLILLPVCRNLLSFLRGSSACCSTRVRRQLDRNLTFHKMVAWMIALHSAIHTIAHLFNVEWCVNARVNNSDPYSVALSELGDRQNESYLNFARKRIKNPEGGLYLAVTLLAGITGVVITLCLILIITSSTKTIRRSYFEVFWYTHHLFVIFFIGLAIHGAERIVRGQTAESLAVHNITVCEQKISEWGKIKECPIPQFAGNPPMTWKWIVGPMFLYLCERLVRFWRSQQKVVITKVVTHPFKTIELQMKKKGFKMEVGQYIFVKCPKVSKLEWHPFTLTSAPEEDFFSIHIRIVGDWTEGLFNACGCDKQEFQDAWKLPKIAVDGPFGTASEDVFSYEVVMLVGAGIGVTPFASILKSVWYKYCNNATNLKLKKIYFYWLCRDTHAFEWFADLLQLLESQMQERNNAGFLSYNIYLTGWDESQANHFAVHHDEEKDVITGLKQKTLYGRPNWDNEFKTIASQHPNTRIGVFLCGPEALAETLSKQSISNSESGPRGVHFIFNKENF
# NADPH oxidase 5 (Homo sapiens), sequence (Q96PH1 whole entry, looked up): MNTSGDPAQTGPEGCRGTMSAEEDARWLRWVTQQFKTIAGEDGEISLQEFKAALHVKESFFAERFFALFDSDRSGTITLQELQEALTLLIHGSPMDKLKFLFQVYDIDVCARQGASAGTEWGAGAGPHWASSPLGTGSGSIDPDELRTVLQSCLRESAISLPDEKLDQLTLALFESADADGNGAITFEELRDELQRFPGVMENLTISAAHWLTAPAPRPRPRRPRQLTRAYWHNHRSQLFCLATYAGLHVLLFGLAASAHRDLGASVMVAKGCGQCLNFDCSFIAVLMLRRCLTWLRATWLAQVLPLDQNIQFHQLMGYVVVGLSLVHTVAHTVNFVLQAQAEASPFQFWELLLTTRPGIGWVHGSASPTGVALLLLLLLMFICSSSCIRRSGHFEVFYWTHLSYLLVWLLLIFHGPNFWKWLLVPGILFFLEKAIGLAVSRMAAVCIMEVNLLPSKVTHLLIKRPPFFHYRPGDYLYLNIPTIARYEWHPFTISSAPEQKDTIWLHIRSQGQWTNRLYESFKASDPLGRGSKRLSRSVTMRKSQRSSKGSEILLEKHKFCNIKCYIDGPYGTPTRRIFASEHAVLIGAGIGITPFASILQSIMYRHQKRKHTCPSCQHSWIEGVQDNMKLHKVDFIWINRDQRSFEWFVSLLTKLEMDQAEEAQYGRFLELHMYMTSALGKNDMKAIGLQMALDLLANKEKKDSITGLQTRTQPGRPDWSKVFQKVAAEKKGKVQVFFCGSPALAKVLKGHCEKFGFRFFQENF
Structure (SMILES),z-score [1],composite z-score [2],z-score [3],z-score [4],z-score [5],z-score [6],z-score [7],z-score [8],z-score [9],z-score [10],z-score [11],z-score [12],z-score [13],z-score [14],z-score [15],z-score [16],z-score [17],z-score [18],z-score [19],z-score [20]
C=CCOC(=O)[C@@H]1[C@H]2C(=O)O[C@H](c3ccccc3)[C@H](c3ccccc3)N2[C@H](c2ccc(OCCOC(=O)[C@H]3C[C@H]4C(=O)N[C@@H](CC(C)C)C(=O)N4[C@H]3c3ccc(O)cc3)cc2)[C@@]12C(=O)Nc1ccc(I)cc12,0.715 (inactive),0.0278,2.42 (inactive),1.47 (inactive),0.946 (inactive),0.792 (inactive),0.171,1.75 (inactive),1.66 (inactive),1.36,0.15,0.325,1.02,0.38,1.08,-0.227,3.06 (inactive),-0.952,-0.838,-0.0756 (inactive)
COCCOC(=O)N1C(=O)[C@@]2(c3cc(C#CC4=CCCCC4)ccc31)[C@H](c1ccccc1OCCO)N1[C@H](c3ccccc3)[C@H](c3ccccc3)OC(=O)[C@H]1[C@@H]2C(=O)N1CCc2cc(OC)c(OC)cc2C1,-0.26 (inactive),-0.715,2.7 (inactive),1.85 (inactive),0.578 (inactive),1.02 (inactive),0.128,1.41 (inactive),0.739 (inactive),1.53,0.697,0.186,1.34,0.235,-2.05,0.767,3.23 (inactive),-1.06,-1.32,-0.926 (inactive)
COc1cc(CO)cc(I)c1O[C@H]1C=C(C(=O)NCCO)C[C@@H](N(CC2CCCCC2)C(=O)c2ccc(C(F)(F)F)cc2)[C@@H]1O,1.76 (inactive),-0.0547,1.05 (inactive),0.447 (inactive),1.69 (inactive),0.329 (inactive),0.597,-0.363 (inactive),0.916 (inactive),0.686,0.608,-0.535,1.42,0.639,-0.189,0.214,-0.0651 (inactive),-1.09,-0.337,0.126 (inactive)
CC1CC/C=C\[C@H]2OC34C=CCN(C(C)C)C(=O)[C@H]3N(CCCCCO)C(=O)[C@@H]4C2C(=O)O1 (stereo not given in full),0.881 (inactive),-0.15,-0.54 (inactive),0.0524 (inactive),0.66 (inactive),0.427 (inactive),-0.61,0.745 (inactive),-0.338 (inactive),1.05,1.85,0.601,0.29,1.84,-1.4,0.583,0.633 (inactive),-0.137,1.9,0.98 (inactive)
C=CC[C@@]1(C(=O)N2CCCCC2)N=C(c2ccc(OCCCO)cc2)O[C@@H]1c1ccccc1,0.659 (inactive),0.683,26.1 (active),11.4 (active),2.02 (inactive),1.97 (inactive),-0.499,-0.432 (inactive),0.174 (inactive),-1.66,-0.721,0.533,0.292,-1.3,-1.13,-0.381,-0.282 (inactive),-1.09,0.0448,2.5 (inactive)
CC(C)C(O)C1C=CC2C(=O)N(C)C(=O)C2N1Nc1ccccc1 (stereo not given),-0.532 (inactive),0.124,-0.162 (inactive),1.18 (inactive),0.448 (inactive),0.778 (inactive),-0.679,-1.43 (inactive),-3.72 (inactive),-2.93,0.678,-0.955,0.0515,-1.53,-0.283,-0.993,-1.15 (inactive),-0.0596,-0.254,0.204 (inactive)
COC(=O)[C@@]1(Cc2ccc(F)cc2)[C@H]2c3cc(C(=O)N4CCCC4)n(CCF)c3C[C@H]2CN1C(=O)c1ccccc1,-0.379 (inactive),2.02,6.17 (inactive),0.237 (inactive),0.423 (inactive),0.715 (inactive),0.563,0.6 (inactive),-0.248 (inactive),-0.159,-0.719,0.251,0.426,-1.04,-0.374,1.98,-0.000991 (inactive),-0.0725,0.26,0.763 (inactive)
CCOC(=O)C[C@H]1[C@H](OC(=O)Cc2ccc3c(c2)OCO3)[C@@H](NC(=O)C2CCCCC2)c2cc(OCCCO)ccc2N1C(=O)c1ccc2ccccc2n1,0.699 (inactive),-0.106,1.88 (inactive),-0.954 (inactive),-0.13 (inactive),-2.2 (inactive),1.17,-1.86 (inactive),0.214 (inactive),-2.62,0.177,1.72,0.726,0.435,-1.18,-2.42,0.436 (inactive),0.602,-0.703,0.125 (inactive)
